These results are taken from PubChem BioAssay (NCATS).

Assay [1] can be described thus: qHTS Assay for Identifying Gametocytocidal Compounds (AID 743244). Also: potency is read from the fitted curve at half-maximal effect.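 As to max response: actives lower the fluorescent signal which means gametocytes are killed.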 The following applies: P. falciparum 3D7 stage III-V gametocytes, alamarBlue, 72 h; max response: active compounds read low. A digest of the protocol: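 In this qHTS viability screen, late-stage 3D7 gametocytes are incubated with compound for 72 h, then with alamarBlue for 24 h; reduced resorufin fluorescence marks killing.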

The nature of assay [2]: qHTS assay to identify small molecule inhibitors of chordoma cells - UCH-2 (AID 1259356). Also: potency is read from the fitted curve at half-maximal effect. The note with it: UCH-2 chordoma viability, CellTiter-Glo ATP luminescence, 48 h; series mostly up to 46.1 µM.
The nature of assay [3]: qHTS assay for cell viability of HEK293 cells (AID 743288). Also: nearly all actives have a fitted effect of over 50% in size. The following applies: ATP luminescence (CellTiter-Glo), 18 h, active compounds read low. The method, boiled down:
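Total intracellular ATP, measured with a luciferase-coupled reagent, indicates the number of viable HEK293 cells. Exposure to test chemicals lasts 18 h at 37 C in 1,536-well format at 2,000 cells/well.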

The nature of assay [4]: qHTS assay for cell viability of the p53RE-bla HCT-116 cell line (AID 743292). Also: nearly all actives have a fitted effect of over 55% in size. The note with it: p53RE-bla HCT-116 viability, ATP luminescence, 16 h; series mostly up to 95 µM. A digest of the protocol:
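Readout: CellTiter-Glo luminescence after 30 min RT. Treatment: compounds in DMSO, 16 h, 37 C. Cells: CellSensor p53RE-bla HCT-116, 4,000/well, preincubated 5 h.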

Where “and” joins values, the source holds several entries; their conditions need not be identical. Equal entries are not always repeated. Results filed as inconclusive are left out. A number with no mark means an inactive call. Calls of active or inactive are those of the source. Calls follow the shape of the dose curve; as a rule, active = well fitted curve in the direction sought with a large enough effect; inconclusive = small, poorly fitted or top-dose-only effect, or another doubt; inactive = no such curve, though single readings can be large; an effect the other way counts as inactive or inconclusive.
% is scaled to controls: 0 for no effect and ±100 for the full control effect.

As for `O=C(O)c1cc(O)c2c(c1)[O][Bi][O]2`, the max response in assay [1] was 17.6%. In addition, the Potency entry in assay [2] was “inactive”.
Regarding `O=C(O)CCC(=O)C(=O)O`, the max response in assay [1] is 11.5%; in assay [3], 2.53%. Moreover, the call in assay [4] was inactive. The Potency entry in assay [2] was “inactive”.
Regarding `COc1ccc(C[C@@H](C)NC[C@H](O)c2ccc(O)c(NC=O)c2)cc1`, the max response in assay [1] was 19.6%. Further, the Potency entry in assay [2] was “inactive”.
With `CC1(C)C(C=C(Cl)Cl)C1C(=O)OCc1cccc(Oc2ccccc2)c1` (configuration not stated), the figures for the max response in assay [1] and in assay [3] were -8.09% and -9.26% [middle of 4 runs], respectively. Further, the result in assay [4] was inactive. For the same compound, the Potency entry in assay [2] was “inactive”.
With `CCC(=O)NCCC1CCc2ccc3c(c21)CCO3` (configuration not stated), the max response in assay [1] was 12.4%. For the same compound, in assay [2], the Potency result is “inactive”.
As for `CCCCCCCCCCCCCC[n+]1ccc(C)cc1`, the results for the Potency in assay [1] and in assay [2] were 7.94 µM (active) and 25.9 µM (active), respectively.
With `CCCCC/C=C\C/C=C\CCCCCCCC(=O)O`, the max response in assay [1] is 0.52%; in assay [3], -9.3% and -9.38%. In addition, the outcome in assay [4] was inactive. In addition, in assay [2], the Potency entry was “inactive”.
Regarding `IC(I)I`, the max response in assay [1] was 8.07%; in assay [3], -1.78% and -16.4%. In addition, the result in assay [4] was inactive. Moreover, the Potency result in assay [2] was “inactive”.
Turning to `C=CC1=C(C)C2=CC3=NC(=C(CC(=O)[O-])C4=NC(=C(C)C4=C([O-])[O-])C=c4[n-]c(c(C)c4CC)=CC1=N2)C(CCC(=O)[O-])C3C.[Cu+2].[Na+].[Na+].[Na+]` (configuration not stated), the max response in assay [1] is 14.4%. Further, in assay [2], the Potency entry is “inactive”.
Consider `OCC(S)CS` (configuration not stated), for which the Potency in assay [1] was 3.98 µM (active). Moreover, the Potency entry in assay [2] is “inactive”.
Consider `O=S(=O)(O)c1ccc2c(N=Nc3ccc(S(=O)(=O)O)c4ccccc34)c(O)c(S(=O)(=O)O)cc2c1`, for which the max response in assay [1] is 11.5%. In addition, the Potency result in assay [2] was “inactive”.
On to `CC(=O)N(CC(C)C(=O)O)c1c(I)cc(I)c(N)c1I` (configuration not stated), for which the max response in assay [1] is 4.12%. Besides, the Potency result in assay [2] is “inactive”.
